Screening data as filed in PubChem BioAssay.
This is a sample that favours compounds with a hit; in the whole collection about 4.2% have one here.
Mtb FBA inh = Mtb fructose-bisphosphate aldolase inhibition; P9WQA3; purified M. tuberculosis FBA, fluorescence read-out; inhibition, % at 1 µM; actives 2.3% (n = 360,000);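 also: 0% = vehicle and 100% = reference inhibitor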
GDH-TPI counter-1 = counter-screen for M. tuberculosis FBA inhibitors: GDH-TPI coupled enzymes. inhibition, % at 4.8 µM. GDH-TPI coupled enzyme counterscreen, NADH absorbance. actives 1.2% (n = 360,000); in the data active = inhibition above about 30%;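 also: 0% = DMSO wells and 100% = wells lacking the enzyme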
RecA splice inh = Mtb RecA intein splicing inhibition | cell-free RecA intein splicing, fluorescence | inhibition, % (test concentration not listed) | actives 0.75% (n = 290,000) | AID 2221; in the data active = inhibition above about 30%;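 also: 0% = vehicle wells and 100% = reference inhibitor control wells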
Target sequence (P9WHJ3 whole entry, looked up, canonical isoform): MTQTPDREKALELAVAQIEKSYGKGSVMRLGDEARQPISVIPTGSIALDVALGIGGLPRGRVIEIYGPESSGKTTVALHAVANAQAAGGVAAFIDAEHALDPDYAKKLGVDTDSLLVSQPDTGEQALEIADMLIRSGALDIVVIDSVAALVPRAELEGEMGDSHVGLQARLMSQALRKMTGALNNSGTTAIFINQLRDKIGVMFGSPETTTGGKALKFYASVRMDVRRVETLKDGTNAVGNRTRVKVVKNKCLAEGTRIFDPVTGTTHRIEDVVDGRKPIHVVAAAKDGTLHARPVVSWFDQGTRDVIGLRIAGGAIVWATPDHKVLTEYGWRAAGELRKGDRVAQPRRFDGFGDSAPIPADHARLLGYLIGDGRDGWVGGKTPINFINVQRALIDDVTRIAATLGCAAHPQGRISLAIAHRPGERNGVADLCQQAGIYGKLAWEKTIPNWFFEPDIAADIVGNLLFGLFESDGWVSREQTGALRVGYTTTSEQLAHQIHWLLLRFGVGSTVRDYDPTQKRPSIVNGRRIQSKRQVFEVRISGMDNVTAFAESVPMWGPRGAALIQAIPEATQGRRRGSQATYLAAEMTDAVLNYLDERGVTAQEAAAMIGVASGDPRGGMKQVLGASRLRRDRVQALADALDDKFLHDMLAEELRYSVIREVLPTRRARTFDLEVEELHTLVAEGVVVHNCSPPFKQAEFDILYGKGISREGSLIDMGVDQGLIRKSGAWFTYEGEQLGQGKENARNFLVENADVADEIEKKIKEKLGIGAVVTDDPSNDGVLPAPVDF
PrPC TRFRET = reduces human prion protein on the cell surface; actives 0.43% (n = 370,000); inhibition, % at 13.8 µM; AID 720596; P04156; cell surface PrPC, TR-FRET read-out; in the data active = inhibition above about 24%; also: 0% = median of the test wells and 100% = reference compound wells
BJeLR lethal = kills HRASV12-expressing BJeLR cells; inhibition, % (no concentration beside the values); BJeLR (HRASV12) viability, CellTiter-Glo ATP luminescence, 48 h; AID 1554; actives 0.17% (n = 300,000); in the data active = inhibition above about 50%
Mtb FBA inh conf = Mtb FBA inhibition, confirmed | shares compounds with Mtb FBA inh | purified M. tuberculosis FBA, fluorescence read-out | inhibition, % at 1 µM | actives 78% (n = 5,600) | AID 651616;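 also: 0% = vehicle wells and 100% = reference inhibitor wells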
GDH-TPI counter-2 = counter-screen for M. tuberculosis FBA inhibitors: GDH-TPI coupled enzyme inhibition. inhibition, % at 1 µM. shares compounds with Mtb FBA inh. GDH-TPI coupled enzyme counterscreen, fluorescence. actives 81% (n = 5,600); in the data active = inhibition above about 10%
* marks the source's active call; other numbers are inactive results; · = no result given; + = active, no number. Rule as the data show it, unless noted: active = inhibition above about 27%; inactive = the rest.

SMILES | Mtb FBA inh | GDH-TPI counter-1 | RecA splice inh | PrPC TRFRET | BJeLR lethal | Mtb FBA inh conf | GDH-TPI counter-2
O=C(O)c1ccc2nc(-c3ccccc3)c(-c3ccccc3)nc2c1 | 29.6* | 12.5 | -0.8 | 6.0 | 11.1 | 59.4* | 34.2*
CC(C)NC(=O)c1ccc2c(=O)n(CC3CCCO3)c(=S)[nH]c2c1 (stereo unspecified) | 0.3 | 6.2 | -0.1 | -1.1 | 7.9 | · | ·
Cc1cc(=O)oc2c(C)c(OCC(=O)N3CCN(C(=O)C4COc5ccccc5O4)CC3)ccc12 (stereo unspecified) | 32.2* | 16.5 | -0.8 | 9.1 | -1.2 | 135.8* | 118.2*
CNC(=O)/C(C#N)=C/c1ccc(-c2ccccc2[N+](=O)[O-])o1 | 0.2 | 20.8 | 5.8 | -7.6 | 4.3 | · | ·
COc1cc2cncc(Cc3ccccc3)c2cc1O | 58.0* | 15.3 | · | -1.2 | · | 85.1* | 78.3*
O=c1cc(N2CCN(c3cccc(C(F)(F)F)c3)CC2)[nH]c(=O)n1-c1ccccc1 | · | · | · | -1.4 | · | · | ·
CCN(CC)c1ccc(C=NNC(=O)c2cc(-c3ccc(C)c(C)c3)n[nH]2)c(O)c1 | · | · | · | 7.8 | · | · | ·
Cc1noc(C)c1S(=O)(=O)Nc1ccccc1Oc1ccccc1 | -4.7 | 4.1 | 5.6 | 10.2 | 3.5 | · | ·
COCCNC(=O)CSc1ccc(-c2nc3ccccc3[nH]2)cn1 | 31.0* | 31.0* | 0.0 | 5.6 | -0.1 | 1.9 | -3.8
COC(=O)[C@]12C[C@H](CC(=O)NCCCN3CCCC3=O)C(=O)N(Cc3ccccc3)C1=C[C@H](C(C)(C)C)O[C@@H]2C | · | · | · | 2.6 | · | · | ·
O=C1OCCN1C(=O)[C@H]1[C@H](c2ccc([N+](=O)[O-])cc2)C(c2ccccc2)=NN1c1ccc(Br)cc1 | -1.4 | 1.8 | · | -1.6 | · | · | ·
Cc1[nH]nc2c1C(c1cccc(C(F)(F)F)c1)N(Cc1ccccc1)C2=O (stereo unspecified) | · | · | · | -2.0 | · | · | ·
Cc1[nH]nc2c1C(c1ccsc1)C1=C(CC(C)(C)CC1=O)N2 (stereo unspecified) | 55.4* | 23.0 | -5.2 | -1.4 | 7.4 | 51.3* | 38.5*
N#Cc1c2c(c(NCc3ccco3)n3c1nc1ccccc13)CCC2 | 90.1* | 13.7 | -17.2 | -7.8 | -1.1 | + | +
C[C@@H]1CCC(=O)N(CC[C@H](Sc2ccc(Br)cc2)c2ccccc2)CC1 | 0.1 | 1.8 | · | 17.1 | · | · | ·
C[C@H](O)[C@@H]1C(=O)N2CCc3c([nH]c4ccccc34)[C@@H]2C[C@@H]1N(C)C(=O)Nc1cc(Cl)cc(Cl)c1 | 30.1* | 18.6 | · | -7.9 | · | + | +
C=CCc1c(OC)ccc2ccc(=O)oc12 | 55.3* | 6.4 | -1.0 | 5.4 | -2.0 | 124.0* | 105.3*
C[C@H]1CCCC(=O)N[C@@H](c2ccccc2)[C@@H](C)CCCC(=O)N[C@H]1c1ccccc1 | · | · | · | -8.0 | · | · | ·
COc1cccc(CNC(=O)CCCN2C(=O)COc3ccc(C)cc32)c1OC | · | · | · | -8.2 | · | · | ·
CCCCn1c(N)c(N(CCOC)C(=O)COC(=O)c2ccccc2OCC)c(=O)[nH]c1=O | -0.7 | -1.0 | -1.1 | 2.0 | 1.4 | · | ·
COc1cccc(-c2cc3nc(-c4ccco4)cc(N4CCN(C(C)=O)CC4)n3n2)c1 | · | · | · | -5.5 | · | · | ·
COc1ccc(S[C@]2(C(=O)N3CCOCC3)CC(=O)N(C(=O)CCc3ccccc3)[C@@H]2c2ccc(OC)cc2)cc1 | · | · | · | 16.8 | · | · | ·
CCOC(=O)c1sc(Nc2nc3c(OC)cccc3s2)nc1C | 66.0* | 0.9 | -3.5 | -2.5 | -7.8 | 64.0* | 56.7*
COC(=O)c1ccc(C(=O)OC)c(NC(=S)N2CCOCC2)c1 | 26.3 | -1.9 | -1.9 | 0.2 | 8.0 | · | ·
O=C(NCCc1ccccc1)OCc1cn(-c2c(F)cccc2F)nn1 | · | · | · | 3.2 | · | · | ·
SMILES | Mtb FBA inh | GDH-TPI counter-1 | RecA splice inh | PrPC TRFRET | BJeLR lethal | Mtb FBA inh conf | GDH-TPI counter-2
O=C(COC(=O)c1ccccc1NCc1ccco1)Nc1ccc2c(c1)OCO2 | 45.2* | 11.9 | 0.2 | 11.3 | -0.2 | 64.0* | 49.7*
O=S(=O)(c1ccccc1F)N1CCC(c2nc3ccccc3o2)CC1 | · | · | · | -1.3 | · | · | ·
C[C@H]1[C@@H](OC(=O)NCc2cccc(C(F)(F)F)c2)CC[C@@]23CCCN2C(=O)CCC[C@@H]13 | · | · | · | 6.7 | · | · | ·
O=C(O)CN(c1ccccn1)S(=O)(=O)c1ccc(Cl)cc1 | 35.1* | 11.2 | 5.1 | 4.3 | -0.9 | 39.2* | 36.1*
CCCCCCSc1ccc(-c2nc3ccccn3c2NCCCC)cc1 | 44.9* | 8.1 | -10.7 | 5.3 | 4.8 | + | +
Cn1c(Cc2cccs2)nnc1SCC(=O)Nc1ccc2cn[nH]c2c1 | · | · | · | 14.6 | · | · | ·
COc1cccc(CC(=O)NCC2CCN(C(=O)C(=O)c3cccs3)CC2)c1 | · | · | · | -8.9 | · | · | ·
CC(=O)Nc1sc2c(c1-c1nc3ccccc3s1)CN(C(C)C)C2 | · | · | · | 10.7 | · | · | ·
COC(=O)[C@H](C)NC(=O)[C@H](CC(C)C)NC(=O)OC(C)(C)C | · | · | · | -4.7 | · | · | ·
CCC(C)NC(=O)CSc1nnc(-c2cc(OC)c(OC)c(OC)c2)o1 (stereo unspecified) | · | · | · | 0.3 | · | · | ·
CCCCc1cc(=O)oc2c(C)c(OCC(=O)N3CCC(C(=O)O)(c4ccccc4)CC3)ccc12 | 34.5* | 16.7 | -0.3 | 0.9 | 4.1 | 182.1* | 131.3*
CCOc1cc(S(=O)(=O)NC2CC2)c(OCC)cc1-n1cnnn1 | 33.5* | -4.6 | -4.5 | -4.5 | -2.0 | 183.9* | 158.7*
CCCNC(=O)C(=O)NCC1CCCN1CC (stereo unspecified) | 29.1* | -2.5 | 0.5 | -1.4 | 15.3 | 17.9 | 12.6*
CCOC(=O)c1ccc(Nc2ncnc3ccc(C)cc23)cc1 | 2.0 | 21.4 | -0.2 | 3.9 | 3.3 | · | ·
c1coc(-c2cnc3ccccc3n2)c1 | 105.8* | 15.9 | · | 4.3 | · | 68.8* | 46.0*
CCc1nnc(NS(=O)(=O)c2ccc(NC(=O)c3ccccc3O)cc2)s1 | 72.7* | 6.4 | -1.9 | 9.4 | -13.2 | 34.6* | 25.7*
Fc1cccc2sc(Nc3nc4cc5c(cc4s3)OCCO5)nc12 | 39.3* | 15.8 | -0.4 | 2.1 | -17.3 | -4.9 | -5.2
COC(=O)[C@]12C[C@H](CC(=O)N3CCOCC3)C(=O)N(Cc3ccc(Cl)cc3Cl)C1=C[C@H](C1CCCC1)O[C@@H]2C | · | · | · | 11.3 | · | · | ·
Nc1c(Cl)cc(Cl)cc1C(=O)OCC(=O)N1CCOCC1 | 100.7* | 4.4 | -2.4 | -4.0 | 1.4 | + | +
COc1ccc(C(=O)NNC(=O)c2ccc3ccccc3c2O)cc1 | 2.0 | 9.4 | -0.5 | -1.2 | 10.3 | · | ·
C[C@H](CO)N1C[C@H](C)[C@H](CN(C)Cc2cccc(F)c2)Oc2ncc(C3=CCCC3)cc2C1=O | · | · | · | 1.9 | · | · | ·
O=C(CCc1ccccc1)N[C@H]1[C@H](OCc2ccccc2)CCC[C@@]12C(=O)N(Cc1ccccc1)c1ccc(-c3ccsc3)cc12 | · | · | · | 4.6 | · | · | ·
